The results in this text go back to PubChem BioAssay (NCATS).

Assay in all cases: Cytotoxic Profiling of Annotated Libraries Using Quantitative High-Throughput Screening (AID 1296008); note: nearly all actives have a fitted effect of over 60% in size
What all share (conditions): Five cell lines viability, CellTiter-Glo ATP luminescence, 48-72 h; max response: active compounds read low

One test has as its system CRL-7250. An outline of the steps:
(§1)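 Compounds were pin-transferred onto cells and incubated 48 or 72 hr at 37 degree Celsius, 95% humidity. CellTiter-Glo was added, plates sat 10 min at room temperature, then ATP-coupled luminescence was imaged as the viability read-out.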

Another test has as its system HEK293. An outline of the steps: as §1
A further test deals with HaCat. An outline of the steps: as §1
Another test deals with KB-3-1. An outline of the steps: as §1
A further test concerns NIH3T3. An outline of the steps:
as §1

Each structure is given as a SMILES string. Records with an inconclusive call do not appear. Unmarked numbers belong to inactive results. Activity calls are given as the source filed them. Calls come from the whole dose curve; as a rule, active = well fitted inhibition curve with a large enough effect; inconclusive = small, poorly fitted or top-dose-only effect; inactive = flat fitted curve, though single readings scatter.
% is set by controls: 0 for no effect and ±100 for the full control effect; potency is the fitted concentration of half-maximal effect.

On to `COC(=O)C[C@H]1C(C)(C)[C@H](OC(=O)C(C)C)C2CC3=C4CC(=O)O[C@@H](c5ccoc5)[C@]4(C)CCC3[C@@]1(C)C2=O` (stereo not given in full), for which the max response with CRL-7250 was 2.69%; in the test with HEK293, -10.8%; in the test on KB-3-1 it was -0.987%; with NIH3T3 it was 1.73%. Moreover, the call with HaCat was inactive.
`FC(F)(F)c1nnc2c(Sc3ccccc3)nc3ccc(Cl)cc3n12`: the Potency is 3.66 µM (active) in the test with CRL-7250, 5.8 µM (active) in the test on HEK293, 4.61 µM (active) with HaCat and 5.17 µM (active) with KB-3-1. In the test with NIH3T3, the call was inactive.
Regarding `O=C(N[C@H](Cc1ccccc1)C(=O)O)c1sc2cc(F)ccc2c1Cl`, the max response is 2.45% in the test with CRL-7250, -2.83% in the test on HEK293 and -0.292% with HaCat. Further, the call with KB-3-1 and in the test on NIH3T3 was inactive.
For the compound `C[C@H]1[C@H](C)C[C@@H](C(=O)O)C2CC[C@]3(C)C(=CC[C@@H]4[C@@]5(C)CC[C@H](O)C(C)(C)[C@@H]5CC[C@]43C)[C@@H]21` (stereo not given in full), the max response in the test with CRL-7250 is -4.25%; in the test on KB-3-1, 8.63%. The Potency in the test on HEK293 was 25.9 µM (active). In addition, the compound was classed as inactive in the test on HaCat and in the test with NIH3T3.
For `C=CC(C)(CC/C=C(\C)C(=O)OC[C@H]1O[C@@H](OC(C)(C=C)CC/C=C(\C)C(=O)O[C@H]2[C@H](O)[C@@H](O)[C@H](OC(C)(C=C)CC/C=C(\C)C(=O)O)O[C@@H]2CO)[C@H](O)[C@@H](O)[C@@H]1O)O[C@@H]1O[C@H](CO)[C@@H](O)[C@H](O)[C@H]1O` (stereo not given in full), the max response in the test with CRL-7250 is -2.1%; in the test on HEK293, -7.01%; in the test on KB-3-1, 3.96%; in the test with NIH3T3 it was -1.72%. For the same compound, the compound was classed as inactive with HaCat.
Turning to `C=C[C@H]1[C@H](O[C@@H]2O[C@H](CO)[C@@H](O)[C@H](OC(=O)/C=C/c3ccc(O)c(OC)c3)[C@H]2O)OC=C2C(=O)OCC[C@]21O`, the max response in the test on CRL-7250 is -3.95%; in the test with HEK293 it was -3.81%; in the test with KB-3-1 it was 6.87%. Moreover, the compound was called inactive in the test with HaCat and in the test on NIH3T3.
